Experimental findings from PubChem BioAssay (NCATS) are described below.

The structures appear in SMILES notation. Inconclusive results are not listed. A call without a number means that no potency is given here. Activity calls are given as the source filed them. The call rests on the fitted dose curve; in most records, active means well fitted inhibition curve with a large enough effect; inconclusive means small, poorly fitted or top-dose-only effect; inactive means flat fitted curve, though single readings scatter.

Chain of Calcium and integrin-binding protein 1 (Homo sapiens) (Q99828 whole entry, looked up): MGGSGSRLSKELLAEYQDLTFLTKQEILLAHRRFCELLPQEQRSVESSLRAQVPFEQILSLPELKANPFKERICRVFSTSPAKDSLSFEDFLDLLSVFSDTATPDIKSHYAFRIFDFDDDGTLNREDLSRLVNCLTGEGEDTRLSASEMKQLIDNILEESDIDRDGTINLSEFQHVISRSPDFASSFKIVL

The assay has as its target Calcium and integrin-binding protein 1 (Homo sapiens) (UniProt Q99828). In words: Primary qHTS for Identification of Calcium Integrin Binding Protein 1 (CIB1) Competitor (AID 1508620).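 Further: GST tagged CIB1 binding a fluorescein labelled alphaIIb integrin peptide tracer; top concentration of the series differs between compounds.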 Particulars: CIB1-GST / FITC-alphaIIb peptide fluorescence polarization; series mostly up to 114 µM. The procedure, abridged:
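Fluorescence polarization competition: CIB1-GST (1 uM final) preincubated with compound 15 min at room temperature, then FITC-labeled alphaIIb peptide (100 nM final) added for another 15 min. Polarization read at Ex 480/Em 540.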
Regarding `CC(C)(C)[C@H](NC(=O)c1ccc(N)c(Cl)c1)C(=O)N1CCC[C@H]1C(=O)N[C@H](C#N)Cc1nn[nH]n1`, the Potency result was “inactive”.
On to `COc1ccc(S(=O)(=O)NC2CCN(C#N)CC2)cc1`, for which the Potency entry is “inactive”.
Take `CCN(Cc1cccs1)c1ncnc2ccc(-c3ccc4c(c3)OCO4)cc12`: the Potency result is “inactive”.
In the case of `O=S(=O)(NCc1ccccc1)c1ccc(O)c2ncccc12`, the Potency entry is “inactive”.
Regarding `Cc1ccc(CSc2nnc(-c3cccc4ccccc34)o2)cc1`, the Potency entry is “inactive”.
With `Cc1ccc(C[C@H](C(=O)O)N2C(=O)c3ccc(C(=O)O)cc3C2=O)cc1`, the Potency entry was “inactive”.
Consider `CN1C(=O)NC(c2ccccc2Cl)C2=C1CCCC2=O` (configuration not stated), for which the Potency entry is “inactive”.
The same measure for `O=S1(=O)N=C(Oc2ccc(-c3ccccc3)cc2)c2ccccc21`: “inactive”.
As for `Cc1cc2c(s1)c1cnn(Cc3cccc(F)c3F)c(=O)c1n2C`, the entry is “inactive”.
The same measure for `COc1ccc(C2c3c(n(Cc4ccccc4)cnc3=N)Oc3ccc4ccccc4c32)cc1OC` (configuration not stated): “inactive”.
Regarding `COc1ccc(C2Nc3ccccc3C(=O)N2CC(C)(C)C)cc1COc1ccc(NC(C)=O)cc1` (configuration not stated), the Potency entry is “inactive”.
Regarding `O=C(OCC#CCSc1nnc(-c2ccc3ccccc3c2)o1)c1cccs1`, the Potency result was “inactive”.
On to `Cn1ncc(-c2nnc(-c3ccccc3)n2CCCn2ccnc2)c1N`, for which the Potency result was “inactive”.
The same measure for `N#Cc1nc(NCC(F)F)nc(Nc2cc(F)cc(F)c2)n1`: “inactive”; for `O=C(Nc1ccc2ccccc2c1)Nc1cccc(-c2ccncc2)n1`: “inactive”.
The same measure for `O=S(=O)(c1ccc2c(c1)OCCO2)N1C[C@@H]2C[C@H]1CN2S(=O)(=O)c1c(F)cccc1F`: “inactive”.
Turning to `CCCCNC(=O)c1ccc2c(c1)ncn2-c1cccc(C)c1`, the Potency entry is “inactive”.
